Drawing on paper PMC6792352, “Limited Chemical Structural Diversity Found to Modulate Thyroid Hormone Receptor in the Tox21 Chemical Library” (Environmental Health Perspectives, 2019), this text covers AC50 for 33 molecules.

Usually AC50 stands for the midpoint of the concentration-response curve, whichever way the signal moves.

Counter-ions that a name gives are not always drawn. Where only a bound is given, the exact number is not on record here.

In this test the test system is thyroid hormone receptor (endogenous TRα and TRβ). More on the design: species or system GH3-TRE-Luc (rat pituitary); GH3-TRE-Luc luciferase reporter, antagonist mode against 1 nM T3, loss of signal, qHTS. The conditions noted are these: read-out: Average AC50 (uM) GH3-TRE-Antag, antagonist mode, 1 nM T3, no GH3 cytotoxicity hit.
As for `CN(C)[C@@H]1C(O)=C(C(N)=O)C(=O)[C@@]2(O)C(O)=C3C(=O)c4c(O)ccc(Cl)c4[C@@](C)(O)[C@H]3C[C@@H]12` [Chlortetracycline hydrochloride], the half-maximal activity concentration (AC50) was more than 20 µM.

Turning to `C=CC(=O)OCCOc1ccccc1` [2-Phenoxyethyl acrylate], the half-maximal activity concentration (AC50) was found to be 47.8 µM.

On to `Cc1cc(OI)c(C(C)C)cc1-c1cc(C(C)C)c(OI)cc1C` [Thymol iodide], for which the half-maximal activity concentration (AC50) was 37.3 µM.

Regarding `c1csc(SSc2cccs2)c1` [2-Thienyl disulfide], the half-maximal activity concentration (AC50) is 57.5 µM.

For `O=C1[C@H](CC[C@H](O)c2ccc(F)cc2)[C@@H](c2ccc(O)cc2)N1c1ccc(F)cc1` [Ezetimibe], the concentration at half-maximal activity (AC50) came to 33.5 µM.

In the case of `CCC(=O)Nc1ccc(Cl)c(Cl)c1` [Propanil], the AC50 was 92.4 µM.

In the case of `CCN(C(=O)N(CC)c1ccccc1)c1ccccc1` [N,N'-Diethylcarbanilide], the AC50 came to 45.9 µM.

For `Oc1c(I)cc(I)c2cccnc12` [Iodoquinol], the AC50 was 11.5 µM.

For the molecule `CC1=CC(C)(C)Nc2ccccc21` [1,2-Dihydro-2,2,4-trimethylquinoline, polymer], the AC50 is 28 µM.

In the case of `C[C@]12CCC(=O)C=C1CC[C@@H]1[C@@H]2CC[C@@]2(C)[C@H]1CC[C@]2(O)C(=O)CO` [Cortodoxone], the half-maximal activity concentration (AC50) is 21.8 µM.

Turning to `C=C(C)CN(CC)c1c([N+](=O)[O-])cc(C(F)(F)F)cc1[N+](=O)[O-]` [Ethalfluralin], the AC50 is more than 90 µM.

Consider `O=C(N/N=C/c1ccc([N+](=O)[O-])o1)c1ccc(O)cc1` [Nifuroxazide], for which the AC50 was found to be 13.7 µM.

Take `CC(C)C[C@H](NC(=O)OCC1c2ccccc2-c2ccccc21)C(=O)O` [N-(9-Fluorenylmethoxycarbonyl)-L-leucine]: the concentration at half-maximal activity (AC50) is more than 90 µM.

For `COC(=O)[C@H]1[C@H]2C[C@@H]3c4[nH]c5cc(OC)ccc5c4CCN3C[C@H]2C[C@@H](OC(=O)/C=C/c2cc(OC)c(OC)c(OC)c2)[C@@H]1OC` [Rescinnamine], the AC50 came out at 21 µM.

Regarding `CC[C@H](C)C(=O)O[C@H]1C[C@H](O)C=C2C=C[C@H](C)[C@H](CC[C@@H](O)C[C@@H](O)CC(=O)O)[C@H]21` [Pravastatin sodium], the AC50 stood at 18.4 µM.

Consider `CCCCCCCCCCCCCC(=O)OCC(O)CO` (stereo not drawn) [Tetradecanoic acid, 2,3-dihydroxypropyl ester], for which the concentration at half-maximal activity (AC50) came to 61.9 µM.

Take `O=C(O)c1cc(I)cc(I)c1I` [2,3,5-Triiodobenzoic acid]: the concentration at half-maximal activity (AC50) is more than 100 µM.

Consider `C#C[C@]1(OC(C)=O)CC[C@H]2[C@@H]3CCC4=CC(=O)CC[C@@H]4[C@H]3CC[C@@]21C` [Norethindrone acetate], for which the AC50 was found to be 10 µM.

`C[C@H](CN1CCCC1)C(=O)c1ccc(C(F)(F)F)cc1` [Lanperisone hydrochloride]: the AC50 is 31.4 µM.

Turning to `CC(C)Oc1ccc2c(=O)c(-c3ccccc3)coc2c1` [Ipriflavone], the AC50 came to 25 µM.

On to `c1ccc(-c2cccc(-c3ccccc3)c2)cc1` [1,1':3',1''-Terphenyl], for which the AC50 was determined as 50.3 µM.

As for `CCCc1c(OCCCCc2nnn[nH]2)ccc(C(C)=O)c1O` [Tomelukast], the half-maximal activity concentration (AC50) worked out at 49.2 µM.

As for `COC(=O)NC(=S)Nc1ccccc1NC(=S)NC(=O)OC` [Thiophanate-methyl], the AC50 is 78.1 µM.

As for `CCCc1nc2c(C)cc(-c3nc4ccccc4n3C)cc2n1Cc1ccc(-c2ccccc2C(=O)O)cc1` [Telmisartan], the AC50 came out at 31.6 µM.

With `C/C(=C\c1csc(C)n1)[C@@H]1C[C@@H]2O[C@]2(C)CCC[C@H](C)[C@H](O)[C@@H](C)C(=O)C(C)(C)[C@@H](O)CC(=O)O1` [Epothilone B], the concentration at half-maximal activity (AC50) amounted to 0.0109 µM.

As for `CCC(C)(C)c1ccc(O)cc1` [4-(2-Methylbutan-2-yl)phenol], the AC50 was more than 50 µM.

Turning to `CCCCCC/C=C\CCCCCCCC(=O)O` [(Z)-Hexadec-9-enoic acid], the AC50 was 44.5 µM.

As for `Cl[C@H]1[C@H](Cl)[C@@H](Cl)[C@@H](Cl)[C@H](Cl)[C@H]1Cl` [Lindane], the AC50 worked out at 81.2 µM.

`Oc1ccc2c(c1)-c1ccccc1C2` [3-Hydroxyfluorene]: the AC50 came out at 91.5 µM.

On to `Nc1ccc(C(=O)Oc2ccccc2)c(O)c1` [Phenyl 4-aminosalicylate], for which the concentration at half-maximal activity (AC50) is 49.5 µM.

With `CCC(=O)OCC(=O)[C@@]1(OC(=O)CC)[C@@H](C)C[C@H]2[C@@H]3CCC4=CC(=O)C=C[C@]4(C)[C@@]3(F)[C@@H](O)C[C@@]21C` [Betamethasone dipropionate], the half-maximal activity concentration (AC50) stood at 27.9 µM.

For the molecule `O=C(CCCN1CCC(O)(c2ccc(Br)cc2)CC1)c1ccc(F)cc1` [Bromperidol], the AC50 is 12.9 µM.

Consider `COC(=O)Nc1nc2ccc([S+]([O-])c3ccccc3)cc2[nH]1` (stereo not drawn) [Oxfendazole], for which the half-maximal activity concentration (AC50) came to 12.2 µM.
